The values below come from PubChem BioAssay (Tox21).

Several values for one entry are separate records, joined by “and”; a condition that tells them apart may be missing. Equal entries are not always repeated. Records with an inconclusive call do not appear. More than one record can exist for a structure, and the calls need not agree. Activity calls are given as the source filed them. Calls come from the whole dose curve; as a rule, active = well fitted curve in the direction sought with a large enough effect in the repeat runs; inconclusive = weak or mixed curves; inactive = no such curve, though single readings can be large; an effect the other way counts as inactive or inconclusive. Residues, ends and D or L forms follow the SMILES beside them.

The target in test [1] is Cytochrome P450 2D6 (Homo sapiens) (UniProt P10635). Briefly: Cytochrome P450 Family 2 Subfamily D Member 6 (CYP2D6) small molecule antagonists: luciferase reporter qHTS assay (AID 1671196). Note: nearly all actives have a fitted effect of over 50% in size. Note: potency is the fitted concentration of half-maximal effect. As to conditions: P450-Glo CYP2D6 enzyme assay, luciferin luminescence, 1 h; series mostly up to 115 µM. The gist of the method:
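Cell-free P450-Glo system: CYP2D6 with proluciferin substrate was pre-incubated with compound for 10 min, then reacted with NADPH regeneration for 1 h at room temperature. Luciferin product was detected after 20 min, and data were reported as relative luminescence units.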

Test [2] has as its target Cytochrome P450 2C9 (Homo sapiens) (UniProt P11712). The test can be described thus: Cytochrome P450 Family 2 Subfamily C Member 9 (CYP2C9) small molecule antagonists: luciferase reporter qHTS assay (AID 1671198). Note: nearly all actives have a fitted effect of over 50% in size. Note: potency is the fitted concentration of half-maximal effect. As to conditions: P450-Glo CYP2C9 enzyme assay, luciferin luminescence; series mostly up to 115 µM. The gist of the method: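 Enzyme-substrate mix preincubated with compound 10 min at room temperature; reaction started with NADPH regeneration solution, 1 h 37C. Luminescent luciferin product read after 20 min detection reagent.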
(A reporter such as luciferase makes a cellular process visible.)

The target of test [3] is Cytochrome P450 1A2 (Homo sapiens) (UniProt P05177). The test can be described thus: Cytochrome P450 Family 1 Subfamily A Member 2 (CYP1A2) small molecule antagonists: luciferase reporter qHTS assay (AID 1671199). Note: nearly all actives have a fitted effect of over 50% in size. Note: potency is the fitted concentration of half-maximal effect. The settings on record: P450-Glo CYP1A2 enzyme, luciferin luminescence, 1 h; series mostly up to 115 µM. The method, boiled down: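 P450-Glo CYP1A2 enzyme–proluciferin substrate mix with compound 10 min at room temperature, then NADPH regeneration 1 h at room temperature. Luciferin detection reagent added, luminescence read after 20 min; furafylline positive control.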
Chain of Cytochrome P450 1A2 (Homo sapiens) (P05177 whole entry, looked up): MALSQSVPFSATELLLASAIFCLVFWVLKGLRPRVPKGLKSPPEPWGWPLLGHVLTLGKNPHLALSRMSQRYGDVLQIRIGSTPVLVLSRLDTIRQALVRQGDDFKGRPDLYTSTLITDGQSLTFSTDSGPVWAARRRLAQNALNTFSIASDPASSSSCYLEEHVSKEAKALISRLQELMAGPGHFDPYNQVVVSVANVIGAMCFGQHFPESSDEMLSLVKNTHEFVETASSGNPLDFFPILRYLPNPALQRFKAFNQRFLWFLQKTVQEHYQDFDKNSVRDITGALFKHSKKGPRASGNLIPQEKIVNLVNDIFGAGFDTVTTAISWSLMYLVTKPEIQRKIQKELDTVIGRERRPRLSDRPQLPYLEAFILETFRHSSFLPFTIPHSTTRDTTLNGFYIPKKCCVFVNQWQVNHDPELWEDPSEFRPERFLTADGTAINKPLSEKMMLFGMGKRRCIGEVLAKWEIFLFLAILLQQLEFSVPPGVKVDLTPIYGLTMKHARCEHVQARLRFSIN

The target of test [4] is Voltage-gated inwardly rectifying potassium channel KCNH2 (Homo sapiens) (UniProt Q12809). The test can be described thus: Human Ether-a-go-go-Related Gene (hERG) channel small molecule antagonists: fluorescence cell-based qHTS assay (AID 1671200).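 Note: hERG-expressing U2OS cells given a thallium stimulus after FluxOR II dye loading; nearly all actives have a fitted effect of over 50% in size.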 The settings on record: hERG-U2OS cells, FluxOR thallium flux fluorescence; series mostly up to 76.8 µM. The method, boiled down: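 U2OS cells expressing the channel were plated at 1000 cells/well, incubated overnight at 37 C, then loaded with FluxOR II thallium-sensitive dye for 1 h at room temperature in the dark, with a further 10 min at room temperature before stimulation.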
Chain of Voltage-gated inwardly rectifying potassium channel KCNH2 (Homo sapiens) (Q12809 whole entry, looked up): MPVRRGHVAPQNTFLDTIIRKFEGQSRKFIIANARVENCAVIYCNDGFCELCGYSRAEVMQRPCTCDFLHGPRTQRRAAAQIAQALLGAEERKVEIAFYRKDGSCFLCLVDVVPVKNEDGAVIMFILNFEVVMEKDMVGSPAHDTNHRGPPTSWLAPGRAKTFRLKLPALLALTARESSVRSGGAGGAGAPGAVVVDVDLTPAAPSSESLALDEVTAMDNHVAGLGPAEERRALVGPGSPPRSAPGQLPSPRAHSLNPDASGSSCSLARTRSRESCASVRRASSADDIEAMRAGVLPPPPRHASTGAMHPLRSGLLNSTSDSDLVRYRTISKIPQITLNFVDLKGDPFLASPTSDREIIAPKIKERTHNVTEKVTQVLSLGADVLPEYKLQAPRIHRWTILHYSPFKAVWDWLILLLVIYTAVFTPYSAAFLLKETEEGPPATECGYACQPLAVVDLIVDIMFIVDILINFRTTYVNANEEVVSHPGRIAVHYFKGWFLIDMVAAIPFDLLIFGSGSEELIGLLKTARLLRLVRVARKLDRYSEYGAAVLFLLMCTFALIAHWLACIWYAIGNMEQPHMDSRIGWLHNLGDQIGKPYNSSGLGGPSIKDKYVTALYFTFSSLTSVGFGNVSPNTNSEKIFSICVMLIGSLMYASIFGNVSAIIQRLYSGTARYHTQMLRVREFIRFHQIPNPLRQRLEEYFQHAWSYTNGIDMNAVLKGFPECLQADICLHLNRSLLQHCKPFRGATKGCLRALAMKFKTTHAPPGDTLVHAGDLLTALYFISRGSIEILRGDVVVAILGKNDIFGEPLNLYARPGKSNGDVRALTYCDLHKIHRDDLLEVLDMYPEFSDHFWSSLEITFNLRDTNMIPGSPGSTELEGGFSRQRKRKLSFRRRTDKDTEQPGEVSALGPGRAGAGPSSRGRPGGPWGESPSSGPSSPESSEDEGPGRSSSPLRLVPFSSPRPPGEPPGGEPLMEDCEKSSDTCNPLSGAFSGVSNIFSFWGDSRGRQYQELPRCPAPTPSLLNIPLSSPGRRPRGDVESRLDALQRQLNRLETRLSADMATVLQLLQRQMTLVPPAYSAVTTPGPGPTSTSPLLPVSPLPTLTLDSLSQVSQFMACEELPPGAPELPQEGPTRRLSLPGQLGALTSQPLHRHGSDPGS

Test [5] deals with Cytochrome P450 3A4 (Homo sapiens) (UniProt P08684). Briefly: Cytochrome P450 Family 3 Subfamily A Member 4 (CYP3A4) small molecule antagonists: luciferase reporter qHTS assay (AID 1671201). Note: nearly all actives have a fitted effect of over 50% in size. Note: potency is the fitted concentration of half-maximal effect. As to conditions: P450-Glo CYP3A4 enzyme, luciferin luminescence, 1 h; series mostly up to 115 µM. The gist of the method:
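P450-Glo CYP3A4 system with proluciferin substrate; compounds preincubated 10 min RT with enzyme-substrate mix, then NADPH regeneration added for 1 h RT. Detection reagent 20 min, luminescence read as relative luminescence units.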

The target of test [6] is Cytochrome P450 2C19 (Homo sapiens) (UniProt P33261). The test can be described thus: Cytochrome P450 Family 2 Subfamily C Member 19 (CYP2C19) small molecule antagonists: luciferase reporter qHTS assay (AID 1671197). Note: nearly all actives have a fitted effect of over 65% in size. As to conditions: P450-Glo CYP2C19 enzyme, luciferin luminescence, 1 h; series mostly up to 115 µM. The method, boiled down: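 Relative luminescence units recorded 20 min after the detection reagent stopped a 1 h, 37C CYP2C19 reaction on proluciferin substrate, which was started by NADPH regeneration following 10 min room-temperature compound preincubation; ketoconazole positive control.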
Chain of Cytochrome P450 2C19 (Homo sapiens) (P33261 whole entry, looked up): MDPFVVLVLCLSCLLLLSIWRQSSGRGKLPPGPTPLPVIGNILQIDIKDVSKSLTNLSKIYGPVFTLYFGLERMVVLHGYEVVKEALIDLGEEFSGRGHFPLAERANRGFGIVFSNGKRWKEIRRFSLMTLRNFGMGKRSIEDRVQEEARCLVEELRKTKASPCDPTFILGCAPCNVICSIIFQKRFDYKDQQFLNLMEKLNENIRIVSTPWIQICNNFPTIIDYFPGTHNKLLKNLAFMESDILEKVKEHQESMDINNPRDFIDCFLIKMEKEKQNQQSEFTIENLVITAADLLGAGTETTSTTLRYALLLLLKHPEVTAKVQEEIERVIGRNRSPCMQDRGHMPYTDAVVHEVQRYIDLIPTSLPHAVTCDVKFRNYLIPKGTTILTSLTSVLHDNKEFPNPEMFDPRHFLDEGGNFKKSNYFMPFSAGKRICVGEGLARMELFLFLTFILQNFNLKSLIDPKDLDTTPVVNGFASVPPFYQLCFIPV

Chain of Cytochrome P450 2C9 (Homo sapiens) (P11712 whole entry, looked up): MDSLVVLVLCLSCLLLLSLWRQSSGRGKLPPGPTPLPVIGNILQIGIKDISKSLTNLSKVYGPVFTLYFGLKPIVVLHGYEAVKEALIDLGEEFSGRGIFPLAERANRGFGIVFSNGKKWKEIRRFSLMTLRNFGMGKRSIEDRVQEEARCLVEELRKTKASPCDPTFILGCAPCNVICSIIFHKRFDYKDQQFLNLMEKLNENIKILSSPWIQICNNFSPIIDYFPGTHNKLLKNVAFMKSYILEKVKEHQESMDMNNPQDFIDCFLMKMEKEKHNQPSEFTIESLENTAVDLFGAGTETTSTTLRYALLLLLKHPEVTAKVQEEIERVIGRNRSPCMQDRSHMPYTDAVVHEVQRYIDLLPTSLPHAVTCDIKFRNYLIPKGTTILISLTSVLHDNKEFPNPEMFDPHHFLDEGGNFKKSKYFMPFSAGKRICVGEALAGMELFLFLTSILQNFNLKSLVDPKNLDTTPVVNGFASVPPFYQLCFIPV
Chain of Cytochrome P450 2D6 (Homo sapiens) (P10635 whole entry, looked up): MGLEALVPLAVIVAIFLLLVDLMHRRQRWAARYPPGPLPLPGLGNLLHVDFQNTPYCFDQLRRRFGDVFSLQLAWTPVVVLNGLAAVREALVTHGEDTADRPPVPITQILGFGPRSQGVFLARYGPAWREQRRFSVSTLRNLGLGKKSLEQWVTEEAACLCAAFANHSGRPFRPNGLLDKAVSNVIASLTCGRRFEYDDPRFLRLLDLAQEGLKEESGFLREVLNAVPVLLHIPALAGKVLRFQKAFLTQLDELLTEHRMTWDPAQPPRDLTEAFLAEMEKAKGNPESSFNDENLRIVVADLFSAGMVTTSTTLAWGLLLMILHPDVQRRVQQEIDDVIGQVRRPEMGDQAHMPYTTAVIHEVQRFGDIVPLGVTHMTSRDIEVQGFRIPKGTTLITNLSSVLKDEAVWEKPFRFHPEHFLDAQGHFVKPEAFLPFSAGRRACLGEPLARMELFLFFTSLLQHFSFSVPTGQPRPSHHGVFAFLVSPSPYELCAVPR
Chain of Cytochrome P450 3A4 (Homo sapiens) (P08684 whole entry, looked up): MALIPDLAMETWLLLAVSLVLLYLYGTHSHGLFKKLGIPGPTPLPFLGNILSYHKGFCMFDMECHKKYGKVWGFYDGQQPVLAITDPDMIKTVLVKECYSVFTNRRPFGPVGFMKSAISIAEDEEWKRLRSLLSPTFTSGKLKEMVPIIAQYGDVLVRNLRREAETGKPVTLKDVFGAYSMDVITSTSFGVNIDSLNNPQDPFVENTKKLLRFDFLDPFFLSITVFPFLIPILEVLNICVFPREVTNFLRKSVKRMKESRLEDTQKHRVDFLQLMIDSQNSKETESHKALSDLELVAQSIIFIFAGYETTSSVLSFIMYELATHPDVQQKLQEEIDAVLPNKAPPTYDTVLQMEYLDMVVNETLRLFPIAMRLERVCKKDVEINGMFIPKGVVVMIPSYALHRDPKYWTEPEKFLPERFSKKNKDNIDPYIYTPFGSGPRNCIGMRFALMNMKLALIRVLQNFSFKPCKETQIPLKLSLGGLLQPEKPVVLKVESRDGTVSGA

As for `CCCCC(CC)COC(=O)/C=C/c1ccc(OC)cc1` (configuration not stated), the Potency entry in test [1] and in test [5] was “inactive” throughout. Moreover, the Potency in test [2] is 19.9 µM (active) and 12.6 µM (active) and 11 µM (active); in test [3], 19.9 µM (active) and 12.6 µM (active) and 13.8 µM (active). For the same compound, the compound was classed as inactive in test [4].
With `Cc1ccc(O)cc1`, in test [4], the compound was called inactive.
Turning to `Cc1cn([C@H]2C[C@H](N=[N+]=[N-])[C@@H](CO)O2)c(=O)[nH]c1=O`, the Potency entry in test [1], in test [3] and in test [5] was “inactive” each time. In test [2], the Potency was 63.3 µM (active) and inactive. In addition, the compound was called inactive in test [4].
For the compound `Nc1ccc(S(=O)(=O)c2ccc(N)cc2)cc1`, the Potency result in test [1], in test [2], in test [3] and in test [5] was “inactive” throughout. The compound was classed as inactive in test [4].
Consider `Cc1ccc(S(=O)(=O)NC(=O)NN2CCCCCC2)cc1`, for which, in test [4], the outcome was inactive.
For the compound `O=C1NC(=O)c2ccccc21`, the Potency entry in test [1], in test [2], in test [3] and in test [5] was “inactive” each time. Further, the result in test [4] was inactive.
`N=C(N)c1ccc(OCCCCCOc2ccc(C(=N)N)cc2)cc1`: the Potency result in test [6] and in test [3] was “inactive” in each case.
Turning to `O=NO`, the compound was classed as inactive in test [4].
As for `O=c1ccc2ccccc2o1`, the Potency result in test [1], in test [2] and in test [5] was “inactive” each time. The Potency in test [3] is 36.3 µM (active) and 31.7 µM (active) and inactive. Also, the compound was classed as inactive in test [4].
Regarding `NC(=O)c1cnccn1`, the Potency in test [1] is 19.7 µM (active) and inactive. In addition, the Potency entry in test [2], in test [3] and in test [5] was “inactive” in each case. The compound was classed as inactive in test [4].
Consider `CC(=O)NS(=O)(=O)c1ccc(N)cc1`, for which the Potency result in test [1], in test [3] and in test [5] was “inactive” each time. In addition, in test [4], the compound was classed as inactive.
On to `COc1c2occc2cc2ccc(=O)oc12`, for which, in test [2], the Potency is 5.06 µM (active) and 10 µM (active) and 4.9 µM (active). Besides, the compound was classed as inactive in test [4].
In the case of `CC(O)CO` (configuration not stated), the Potency entry in test [1] was “inactive and 1.56 µM (active)”; in test [5], 27.2 µM (active) and inactive. For the same compound, the Potency entry in test [2] and in test [3] was “inactive” throughout. For the same compound, the compound was called inactive in test [4].
For `CC(O)C(=O)O` (configuration not stated), the Potency result in test [1] was “inactive and 11 µM (active)”; in test [3], “inactive and 24.5 µM (active)”. In addition, the Potency result in test [2] and in test [5] was “inactive” each time. Besides, in test [4], the compound was classed as inactive.
As to `COC(=O)[C@H](Cc1ccccc1)NC(=O)[C@@H](N)CC(=O)O` (H-Asp-Phe-OMe), the Potency entry in test [1], in test [2], in test [3] and in test [5] was “inactive” in each case. In addition, the outcome in test [4] was inactive.
For the compound `CC(C)[C@@H]1CC[C@@H](C)C[C@H]1O`, the Potency entry in test [1], in test [2], in test [3] and in test [5] was “inactive” throughout. Besides, the result in test [4] was inactive.
For `Nc1ccc(O)c(C(=O)O)c1`, the Potency in test [2] was 62.7 µM (active) and 63.3 µM (active). Further, the Potency result in test [3] and in test [5] was “inactive” each time. In addition, the outcome in test [4] was inactive.
Turning to `CC1(C)[C@@H]2CC[C@@]1(C)C(=O)C2`, the Potency result in test [1], in test [2], in test [3] and in test [5] was “inactive” each time. Besides, the compound was classed as inactive in test [4].
With `OC(Cn1cncn1)(Cn1cncn1)c1ccc(F)cc1F`, in test [1], the Potency was 22.7 µM (active) and inactive. Further, the Potency entry in test [3] is “inactive”. The outcome in test [4] was inactive.
Regarding `Nc1ccn([C@H]2CC[C@@H](CO)O2)c(=O)n1`, the Potency entry in test [1], in test [2], in test [3] and in test [5] was “inactive” throughout. In test [4], the result was inactive.
As for `C[C@]12C=CC(=O)C=C1CC[C@@H]1[C@@H]2[C@@H](O)C[C@@]2(C)[C@H]1CC[C@]2(O)C(=O)CO`, the Potency result in test [1], in test [3] and in test [5] was “inactive” each time. Also, the Potency in test [2] is 62.4 µM (active) and inactive. In test [4], the result was inactive.
`Cc1ccccc1C(OCCN(C)C)c1ccccc1` (configuration not stated): the Potency result in test [2] and in test [5] was “inactive” throughout. Also, the Potency result in test [3] was “inactive and 31.7 µM (active)”.
On to `CCCC(O)C(CC)CO` (configuration not stated), for which the Potency result in test [1], in test [2], in test [3] and in test [5] was “inactive” in each case. Further, the outcome in test [4] was inactive.
Turning to `CNC[C@H](O)c1cccc(O)c1`, in test [4], the compound was classed as inactive.
